This passage reports z-score results from PubChem BioAssay.

Calls of active or inactive are those of the source.

One assay is described as follows: E. coli acrAB mutant growth effects, primary screen, E. coli filamentation inducers, strain DRC39, OD650, 48 h (AID 1179).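 Further: screen aims at cell division blockers that make cells filament.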 The note with it: E. coli DRC39 delta-acrAB growth, higher = more signal, called active from +8 up or from −8 down.
With `CC(C)(C)OC(=O)COc1cccc(C(=O)CCN2CCOCC2)c1`, the z-score was 0.0359 (inactive).
Still for that read-out and setting: as for `CS(=O)(=O)CCOC(=O)C1=CC(CCCO)=CC(c2ccc(CN3CCCC3)cc2)N(Cc2sc3ccccc3c2Cl)C=C1C(=O)OCCS(C)(=O)=O` (centres undefined), the figure is 0.309 (inactive).
`COC(=O)[C@@]1(Cc2ccc(F)cc2)[C@H]2c3cc(C(=O)N(C)C)n(CCc4ccc(OC)c(Br)c4)c3C[C@H]2CN1C(=O)c1ccccc1`: the z-score is -1.49 (inactive).
Same read-out and setting: as for `COc1ccc([Si](C)(C)[C@@H]2[C@@H](CC(=O)N3Cc4ccccc4C[C@H]3CO)O[C@]3(C(=O)N(Cc4ccc(N5C(=O)c6cccc7cccc5c67)cc4)c4ccccc43)[C@H]2C)cc1`, the figure is 0.403 (inactive).

A short description of a further assay: RPMI8226 myeloma cell viability, profiling panel, resazurin fluorescence, basal, 24 h, PK04 Diversity Set (AID 1180).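 Further: RPMI8826 multiple myeloma cell line at 5000 cells per well; test concentration not given here.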 The note with it: higher = more signal. For orientation: Resazurin is reduced to fluorescent resorufin, in cell work by metabolically active cells.
With `COc1cc2c(cc1O)C(C1CC1)N(Cc1cccc(OC(F)(F)F)c1)CC2` (centres undefined), the z-score was -2.84.
Same read-out and setting: as for `C=CC[C@]1(C(=O)N2CCOCC2)COC(c2ccc(OCCCO)cc2)=N1`, the figure is 0.0543.
For `C=CC[C@]1(C(=O)N2CCCCC2)N=C(c2ccc(OCCCO)cc2)O[C@H]1c1ccccc1CN=[N+]=[N-]`, the z-score was 0.128.
Still for that read-out and setting: the same measure for `COc1ccc(CCNC(=O)[C@@]2(Sc3ccc(C)cc3)CC(=O)N(Cc3ccccc3C(F)(F)F)[C@@H]2c2ccc(CO)cc2I)cc1`: -1.72; for `O=C1N(CCS(=O)(=O)c2ccccc2)c2ccccc2[C@H]2OC(c3ccc(OCCCO)cc3)=N[C@@]12Cc1ccccc1`: -1.96; for `CCCCC[C@H]1OC[C@@]23C=C(Br)[C@@H](CC12)[C@@]1(CO1)C3=O` (some centres undefined): -0.0702.
Still for that read-out and setting: as for `COC(=O)[C@@]1(Cc2ccc(OC)cc2)[C@H]2c3cc(C(=O)N(C)C)n(Cc4ccc(OC(F)(F)F)cc4)c3C[C@H]2CN1C(=O)c1ccccc1`, the figure is -3.56; as for `CCC#CCN(Cc1ccccc1Br)[C@H](/C=C/C1CC1)[C@@H](O)Cc1ccccc1`, 0.329; as for `CC[C@@H]1O[Si](C(C)C)(C(C)C)c2c1cc(-c1cc(C)c(OC)c(C)c1)nc2-c1ccc(Oc2ccccc2)cc1`, 0.51.
`CCCNC(=O)[C@@]1(C)c2ccccc2C(=O)N(c2ccc(C)cn2)[C@H]1c1ccc(CO)cc1` returned a z-score of -0.388.
Regarding `[N-]=[N+]=Nc1ccccc1[C@@H]1OC(c2ccc(OCCCO)cc2)=N[C@]1(Cc1ccccc1)C(=O)N1CCCCC1`, the z-score is -3.5.
In turn, `COc1ccc([Si](C)(C)[C@@H]2[C@@H](CCO)O[C@]3(C(=O)N(Cc4ccccc4)c4ccc(N5C(=O)c6cccc7cccc5c67)cc43)[C@H]2C)cc1` showed a z-score of -0.298.
On the same count and under the same terms, as for `COc1cccc(C)c1NC(=O)O[C@H]1[C@H](OC(=O)Nc2ccc3c(c2)OCO3)[C@@H](OC(=O)Nc2ccc3c(c2)OCO3)[C@@H](OC)O[C@@H]1CO`, the figure is -0.939; as for `Cc1cc(C)c(C(O)C2C=CC3C(=O)N(c4ccccc4)C(=O)C3N2Nc2ccccc2F)c(C)c1` (centres undefined), -0.527; as for `CCCC1(C(=O)OC)C=C2C(=C(C)C(=O)C2C)CN1` (centres undefined), -1.88.
Same read-out and setting: the same measure for `O=C(NCCN1CCOCC1)[C@@H]1c2ccccc2C(=O)N(Cc2ccccc2Cl)[C@H]1c1ccc(CO)cc1`: -0.831; for `C=C(/C(=C/C[C@H](OC(C)=O)c1ccc(CO)o1)c1cnc2ccccc2c1)C(C)C`: -0.659; for `CCOC(=O)C[C@H]1[C@H](OC(=O)Cc2ccc3c(c2)OCO3)[C@@H](NC(=O)c2ccc3ccccc3n2)c2cc(OCCCO)ccc2N1C(=O)c1ccc2ccccc2n1`: -0.172.
`[N-]=[N+]=Nc1ccccc1C[C@]1(C(=O)NCCN2CCOCC2)COC(c2ccc(OCCCO)cc2)=N1` showed a z-score of 1.13.
For the molecule `COc1ccc(CCNC(=O)[C@@H]2c3ccccc3C(=O)N(C3CCCCC3)[C@H]2c2ccc(CO)cc2)cc1`, the z-score stood at 0.978.
In turn, `COCCOC(=O)N1C(=O)[C@@]2(c3ccccc31)[C@H](C(=O)NC[C@H](O)c1ccccc1)[C@H]1C(=O)O[C@H](c3ccccc3)[C@H](c3ccccc3)N1[C@@H]2c1ccc(O)cc1` came in with a z-score of -0.773.
Still for that read-out and setting: as for `COC(=O)[C@]1(CCS(=O)(=O)c2ccccc2)N=C(c2ccc(OCCCO)cc2)O[C@@H]1c1ccccc1N=[N+]=[N-]`, the figure is -2.26.
The molecule `CC(C)C(CO)N1C(=O)[C@@H]2C3C(=O)OCCC/C=C\[C@H]3OC23C=CCN(c2ccc4ccccc4c2)C(=O)[C@@H]13` (some centres undefined) returned a z-score of -0.344.
`CN1C2C=C(CCCO)C(C3C(=O)N(C(N)=O)C(=O)C32)C1C1CC1` (centres undefined) came in with a z-score of -0.761.
`NCCCCCNC(=O)[C@@H]1C[C@@H]2C(=O)N[C@@H](CCCCN)C(=O)N2[C@@H]1c1ccc(O)cc1` displayed a z-score of 0.249.
Still for that read-out and setting: as for `CCCCCC1=C2CNC(C)(C(=O)OC)C=C2C(C)C1=O` (centres undefined), the figure is -1.66; as for `COc1ccc(CCNC(=O)[C@@]2(c3ccc([N+](=O)[O-])cc3)CC(=O)N(C3CCCCC3)[C@@H]2c2ccc(CO)cc2)cc1`, 0.556.
On the same count and under the same terms, as for `COCCOC(=O)N1C(=O)[C@@]2(c3cc(C#CCC(C(=O)OC)C(=O)OC)ccc31)[C@H](c1ccc(OCCO)cc1)N1[C@H](c3ccccc3)[C@H](c3ccccc3)OC(=O)[C@H]1[C@@H]2C(=O)N1CCc2cc(OC)c(OC)cc2C1`, the figure is 0.504; as for `O=C(c1ccccc1)N1C(=O)[C@]2(Cc3ccccc31)N=C(c1ccc(OCCCO)cc1)O[C@@H]2c1ccccc1`, -5.46; as for `COc1ccc([Si](C)(C)[C@@H]2[C@@H](CCO)O[C@]3(C(=O)N(Cc4ccccc4)c4ccc(N5CCOC5=O)cc43)[C@H]2C)cc1`, -2.79.
The molecule `O=C1C2C=CC(C(O)c3ccco3)N(Nc3ccccc3F)C2C(=O)N1c1ccccc1` (centres undefined) registered a z-score of -0.684.
`CC(C)(C)OC(=O)COc1cccc(C(=O)CCN2CCOCC2)c1` gave a z-score of -3.51.
Same read-out and setting: the same measure for `CS(=O)(=O)CCOC(=O)C1=CC(CCCO)=CC(c2ccc(CN3CCCC3)cc2)N(Cc2sc3ccccc3c2Cl)C=C1C(=O)OCCS(C)(=O)=O` (centres undefined): -0.0127.
Still for that read-out and setting: the same measure for `COC(=O)[C@@]1(Cc2ccc(F)cc2)[C@H]2c3cc(C(=O)N(C)C)n(CCc4ccc(OC)c(Br)c4)c3C[C@H]2CN1C(=O)c1ccccc1`: -5.69.
Same read-out and setting: as for `COc1ccc([Si](C)(C)[C@@H]2[C@@H](CC(=O)N3Cc4ccccc4C[C@H]3CO)O[C@]3(C(=O)N(Cc4ccc(N5C(=O)c6cccc7cccc5c67)cc4)c4ccccc43)[C@H]2C)cc1`, the figure is -0.221.
